SMILES strings stand for the structures. This is part of a sample that, as a whole, favours compounds with a hit. Of some 83,000 tested, about 20% had one in any assay.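 Results are percent growth after 48 hours of single-concentration exposure. 100 means growth as in untreated cells, lower positive values show inhibition; negative values down to -100 show cell death.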 Unmarked numbers belong to inactive results. Active and inactive are the calls of the source. The calls were made as follows: active = growth percent below 10; inactive = the rest.

Assay in all cases: NCI-60 one-dose screen, 48 h (100 = growth as untreated, 0 = no growth, -100 = all killed)
Holding throughout (settings): 10 µM unless noted

The subject of assay [1] is EKVX NSCLC.
Assay [2] has as its system SN12C renal.
Assay [3] concerns UO-31 renal.
The subject of assay [4] is TK-10 renal.
In assay [5] the test system is ACHN renal.
Assay [6] deals with CAKI-1 renal.
The test system of assay [7] is A498 renal.
Assay [8] concerns CCRF-CEM leukemia.
Assay [9] relates to MOLT-4 leukemia.
For assay [10], the system named is SR leukemia.

In the case of `CCOC(=O)c1sc(-c2ccc(OS(=O)(=O)c3cccs3)c(C=O)c2)nc1C`, the growth was 33.6% in [1]; 1.55% (active) in assay [2]; -4.34% (active) in assay [3]; 12.2% in [4]; 0.377% (active) in assay [5]; 2.41% (active) in [6]. In addition, the growth in assay [7] was 31.4%; in assay [8], 7.57% (active); in assay [9], -7.85% (active); in [10], 3.44% (active).
In the case of `O=C(NC1C(O)OC(CO)C(O)C1O)NS(=O)(=O)c1ccc(Cl)cc1` (stereo not given), the growth in assay [1] was 109%; in assay [2], 98.1%; in assay [3], 77.1%; in [4] it was 110%; in assay [5] it was 102%; in assay [6] it was 94.4%. Also, the growth in assay [7] was 95.2%; in [8], 99.1%; in [9] it was 102%; in assay [10] it was 100%.
As for `O=C(NCc1ccccc1)C1CN(c2ccc(Cl)cc2)N(c2ccc(Cl)cc2)C1=O` (stereo not given), the growth was 87.8% in assay [1]; 91% in assay [2]; 55.9% in assay [3]; 95.7% in assay [4]; 94.7% in assay [5]; 75.4% in assay [6]. The growth in assay [7] is 73.4%; in assay [8], 73.4%; in assay [9], 64.3%; in assay [10], 34.3%.
Turning to `CSc1nc2c(c(=O)n1C)N=C1c3ccccc3C(=O)C1C(c1ccccc1)N2` (stereo not given), the growth in assay [1] is 75.4%; in assay [2], 138%; in assay [3], 71.1%; in assay [4] it was 101%; in [5] it was 75.5%; in assay [6] it was 53.4%. The growth was 99.9% in [7], 82.6% in [8], 84% in assay [9] and 27.1% in assay [10].
With `CC1=CCC(OC(=O)C(C)(C)CCC(O)(C(=O)OC2(C(C)C)CCC3(C)OC3C2)C(C)C)(C(C)C)CC1` (stereo not given), the growth is -63% (active) in assay [1]; -43.8% (active) in assay [2]; -99.2% (active) in [3]; -99.2% (active) in assay [4]; -94.8% (active) in assay [5]; -100% (active) in assay [6]. Besides, the growth in assay [7] is -83.1% (active); in assay [8], -19.2% (active); in assay [9], -30.3% (active); in assay [10], 11.3%.
`O=C(/C=C/c1ccc(C(F)(F)F)cc1)c1ccc(Nc2nc(NCCO)nc(Nc3ccc(Cl)cc3)n2)cc1`: the growth was 59.1% in [1]; 79.1% in assay [2]; 59.9% in assay [3]; 86.6% in assay [4]; 52.2% in assay [5]; 68.2% in assay [6]. In addition, the growth is 78.5% in [7], 18.2% in assay [8], 20.7% in [9] and 21.2% in [10].
Turning to `COc1cc(/C=C/C(=O)c2ccc(Cl)cc2)cc(CN2CCCCC2)c1O`, the growth in [1] was 89.5%; in assay [2], 93.1%; in assay [3] it was 58.5%; in assay [4], 115%; in assay [5], 87.1%; in assay [6] it was 85.2%. For the same molecule, the growth is 82.6% in assay [7], 58.8% in assay [8], 64.3% in assay [9] and 34% in assay [10].
In the case of `Cc1nc(Nc2ccccn2)sc1C(=O)/C=C/c1ccc(Cl)cc1`, the growth is 27.8% in [1]; 32% in assay [2]; 28.6% in [3]; 61.5% in [4]; 23.2% in assay [5]; 27.9% in assay [6]. Moreover, the growth in assay [7] was 6.49% (active); in assay [8], 17.1%; in assay [9], 17.2%; in assay [10] it was 15.6%.
For `O=c1c(-c2nc3ccccc3[nH]2)cc2ccccc2n1Cc1cn(Cc2ccc(N3CCOCC3)cc2)nn1`, the growth is 89.7% in [1]; 49.7% in assay [2]; 74.8% in [3]; 92.7% in [4]; 35.7% in assay [5]; 77.3% in [6]. The growth is 92.4% in assay [7], 110% in assay [8], 99% in assay [9] and 71.7% in [10].
As for `Cn1c(/C=C(\C#N)c2cccc(C(F)(F)F)c2)nc2c(N3CCOCC3)nc(Cl)nc21`, the growth was -76.2% (active) in assay [1]; -0.107% (active) in assay [2]; -100% (active) in [3]; -67% (active) in assay [4]; -100% (active) in assay [5]; -94% (active) in assay [6]. In addition, the growth in assay [7] was 10.8%; in assay [8] it was 4.85% (active); in assay [9] it was -14.3% (active); in assay [10] it was 10.3%.
On to `Nc1cccc(Nc2cc(S(=O)(=O)O)c(N)c3c2C(=O)c2ccccc2C3=O)c1`, for which the growth in [1] is 85.1%; in [2] it was 99%; in assay [3], 110%; in assay [4], 107%; in assay [5], 96.3%; in [6], 92.8%. In addition, the growth in [7] is 102%; in assay [8], 101%; in [9] it was 103%; in assay [10], 115%.
In the case of `COC(=O)c1ccc(NC(=O)CSc2nc3ccccc3c(=O)n2-c2ccccc2)cc1`, the growth was 117% in [1]; 104% in assay [2]; 86.4% in assay [3]; 103% in assay [4]; 103% in assay [5]; 91.5% in assay [6]. Moreover, the growth in assay [7] is 96.7%; in assay [8], 92.8%; in [9] it was 88%; in assay [10], 88.9%.
For the molecule `Cc1cc2c(c(C)c1Cl)C(=O)/C(=C/c1cccc([N+](=O)[O-])c1)O2`, the growth in [1] is 98.3%; in [2] it was 96.9%; in assay [3], 96.2%; in assay [4], 129%; in [5], 107%; in assay [6] it was 91.6%. Moreover, the growth was 95.6% in assay [7], 102% in assay [8], 90.5% in assay [9] and 85.5% in [10].

For the origin of these results see PubChem BioAssay (NCI).
